Entries with a potency or affinity are not part of this list. Activity calls are given as the source filed them.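 The calls were made as follows: active = cell killing whose fitted half-effect concentration is at most twice the top valid dose tested; inconclusive = flat curve with 30 to 70% killing, or a poor fit; inactive = effect in the rising direction, plus the rest.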
Assay: A549 cell cytotoxicity, dose response, cytotoxicity control, ATP luminescence, cherry-pick, set 2 (AID 1053124)

## CCOC(=O)c1c(C)n(C)c2ccc(OCC(O)CN3CCC(C)CC3)cc12 (centres undefined)
  outcome: inactive

## CSc1ccc(Cl)c(C(=O)N2CCOc3ccccc32)c1
  outcome: inactive

## CCOC(=O)c1cc2c(=O)n3cccc(C)c3nc2n(CC(C)C)c1=NC(=O)c1ccco1
  outcome: inactive

## COCCn1c(=N)c(S(=O)(=O)c2ccc(F)cc2)cc2c(=O)n3ccccc3nc21
  outcome: inactive

## CCN(CC)c1ccc2cc(C#N)c(=O)oc2c1
  outcome: inactive

## C/C(=N\NC(=O)CC#N)c1cc2ccc(O)cc2oc1=O
  outcome: inactive

## O=c1oc2cc(O)ccc2cc1S(=O)(=O)c1ccccc1
  outcome: inactive

## CCNC(=O)c1cc2c(=O)n3cccc(C)c3nc2n(Cc2ccc(C)cc2)c1=N
  outcome: inactive

## CC1(C)CC(=O)C2=C(C1)OC(N)=C(C#N)[C@@H]2c1ccccc1[N+](=O)[O-]
  outcome: inactive

## O=C(NS(=O)(=O)c1ccc(Cl)s1)c1ccccc1
  outcome: inactive

## CCN(CC)c1ccc2cc(C(N)=O)c(=O)oc2c1
  outcome: inactive

## COc1ccc(S(=O)(=O)Cc2ccc(C(=O)N3CCN(Cc4ccccc4)CC3)o2)cc1
  outcome: inactive

## Cc1ccc(-n2nnnc2CNC(=O)C(=O)c2c[nH]c3ccccc23)cc1C
  outcome: inactive

## CCN(CC)Cc1c(O)c(Cl)cc2c(C)cc(=O)oc12
  outcome: inactive

## CC(C)CCN(CCC(C)C)CC(O)Cn1c2ccccc2c(=O)c2ccccc21 (centres undefined)
  outcome: inactive

## CC(=O)OC[C@@H]1CN(Cc2ccccc2)C[C@H](n2cnc3c(N(C)C(C)C)ncnc32)O1
  outcome: inactive

## Cc1c2c(n3c(nc4ccccc43)c1C#N)N(CCN1CCOCC1)CC2
  outcome: inactive

## COc1ccccc1C(=O)c1cc2ccc(O)cc2oc1=O
  outcome: inactive

## COC(=O)C1=CN(C)C=C(C(=O)OC)C1c1ccccc1Cl
  outcome: inactive

## S=c1[nH]c2ccc(Cc3ccc4[nH]c(=S)[nH]c4c3)cc2[nH]1
  outcome: inactive

## COc1ccccc1C1C2=C(CC(C)(C)CC2=O)N(CC(=O)O)C2=C1C(=O)CC(C)(C)C2
  outcome: inactive

## O=C(CCc1c[nH]c2ccccc12)OCC(=O)c1ccccc1
  outcome: inactive

## N#Cc1c2ccc(OCC(N)=O)cc2n2ccccc12
  outcome: inactive

## C#CCOc1ccc(C2C(C#N)=C(N)Oc3cc(O)ccc32)cc1 (centres undefined)
  outcome: inactive

## COc1ccccc1/C=N/Nc1nc(C)cc(=O)[nH]1
  outcome: inactive

## O=C(CCCn1c(=O)c2sccc2n(Cc2cc(=O)n3ccccc3n2)c1=O)NCc1ccco1
  outcome: inactive

## CCCCn1nc(NC(=O)c2cccs2)c2cc3cc(OC)ccc3nc21
  outcome: inactive

## N#Cc1ccc(OCC(=O)OCC(=O)N2CCc3ccccc32)cc1
  outcome: inactive

## Cc1nc(CCNC(=O)Cc2ccc(Cl)cc2)cs1
  outcome: inactive

## CCCOc1ccccc1/C=C1\SC(N)=NC1=O
  outcome: inactive

## Cc1cccn2c(=O)c3cc(C(=O)NCc4ccc(F)cc4)c(=N)n(CCCN4CCOCC4)c3nc12
  outcome: inactive

## COc1ccc(CNC(=O)c2sc(=O)n(Cc3ccc(C)cc3)c2C)cc1OC
  outcome: inactive

## Cc1c(C(=O)NCc2ccc3c(c2)OCCO3)sc(=O)n1Cc1ccccc1F
  outcome: inactive

## O=C(O)c1ccc(-c2ccc(/C=C3\NC(=O)N(Cc4ccc(Cl)cc4)C3=O)o2)cc1
  outcome: inactive

## CC(=O)c1cc2c(ccc3ccccc32)oc1=O
  outcome: inactive

## CCOCCCNc1nc2nc3ccc(C)cn3c(=O)c2cc1C(=O)NCC1CCCO1 (centres undefined)
  outcome: inactive

## Cc1ccc(C(=O)OCC(=O)Nc2c(C)nn(-c3ccccc3)c2C)c(O)c1
  outcome: inactive

## Cc1cc(CNC(=O)c2ccc3c(c2)OCO3)c2ccccc2n1
  outcome: inactive

## Cc1cccn2c(=O)c3cc(C(N)=S)c(=N)n(CCCOC(C)C)c3nc12
  outcome: inactive

Reference: PubChem BioAssay AID1053124 (Broad Institute, 2014)
